Laboratory results as given in PubChem BioAssay (NCATS).
Inconclusive results are not listed. Unmarked numbers belong to inactive results. The call rests on the fitted dose curve; in most records, active means well fitted cell-killing curve with a large enough effect; inconclusive means small, poorly fitted or top-dose-only effect; inactive means flat fitted curve, though single readings scatter.

Assay: Cell Viability - LYMP1-002 - Assay at 16 hr (AID 948);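 further: 0% = DMSO alone and full effect = 92 µM tetraoctylammonium bromide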
Conditions: LYMP1-002 lymphoblastoid cell viability; series mostly up to 92.2 µM; activity change, negative = cytotoxicity: at the top concentration
From the text: NIH Chemical Genomics Center [NCGC]
NIH Molecular Libraries Screening Centers Network [MLSCN]
National Institutes of Environmental Health Sciences [NIEHS]
National Toxicology Program [NTP]
We have developed a 1536-well cell-based assay for quantitative high throughput screening (qHTS) against a number of cell lines to determine in vitro cytotoxicity of small molecules. This particular assay uses a human lymphoblastoid cell line (LYMP1-002) purchased from Coriell Institute for Medical Research.
NCGC Assay Protocol Summary:
The CellTiter-Glo luminescent cell viability assay (Promega) is a homogeneous method to measure the number of viable cells in culture. The end point readout of this assay is based on quantitation of intracellular ATP, an indicator of metabolic activity, using the luciferase reaction. Luciferase catalyzes the oxidation of beetle Luciferin to oxyluciferin and light in the presence of ATP. The luminescent signal is proportional to amount of ATP present.
Using the CellTiter-Glo luminescent cell viability assay, the amount of cellular ATP was measured in the lymphoblastoid cell line with complete culture medium following compound treatment for 16 hours. The assay was performed in opaque white Kalypsys 1536-well plates. In the screen, tetraoctylammonium bromide was used as positive control. Library compounds were measured for their ability to cause acute toxicity in the cell line, as reflected by a decrease in intracellular ATP levels, in a concentration-dependent manner. […] AC50 values were determined from concentration-response data modeled with the standard Hill equation.
qHTS protocol for CellTiter Glo lymphoblastoid cellular assay
[Step] [Parameter] [Value] [Description]
1. Reagent; 5 uL; 2500 lymphoblastoid cells/well
2. Time; 5 hr; 37 C incubation
4. Controls; 23 nL; Tetraoctylammonium bromide 6.4pM to 92 uM
5. Time; 16 hr; 37 C incubation
6. Reagent; 5 uL; CellTiter Glo reagent
7. Time; 30 min; Room Temperature
8. Detection; Luminescence; Viewlux plate reader
Keywords: cell viability, cytotoxicity, lymphoblastoid cell line, luminescence, NTPHTS, NTPHTS_NCGC, NIEHS, DSSTox, MLSMR, MLSCN, NIH Roadmap, qHTS, NCGC

Row | SMILES | activity change, negative = cytotoxicity [%]
1 | CCCCC(CC)COCC1CO1 (stereo not given) | -2.28
2 | Cc1ccccc1C(=O)O | -2.62
3 | O=[N+]([O-])c1ccc2nc[nH]c2c1 | -0.822
4 | Nc1cccc(O)c1 | -6.19
5 | Cc1ccc(N(C)C)cc1 | -2.46
6 | Cc1cccc2ccccc12 | -0.896
7 | Cc1ccc(CO)cc1 | -2.91
8 | FB(F)F | -2.83
9 | OC/C(Br)=C(\Br)CO | -4.05
10 | CCC(C)(C)C | 2.42
11 | ClC/C=C/CCl | -2.09
12 | Cc1c(N)cccc1N | -2.59
13 | CCOC(C)(C)C | 2.8
14 | Cc1ccc(C)c([N+](=O)[O-])c1 | -1.71
15 | CCC(O)C(C)(C)C (stereo not given) | -4.01
16 | N#Cc1ccccc1 | -0.32
17 | C=C(C)OC(C)=O | -3.03
18 | CCc1ccccc1O | -0.394
19 | Nc1ccccc1[N+](=O)[O-] | 2.19
20 | CCCCC(CC)CO (stereo not given) | 0.517

Row | SMILES | activity change, negative = cytotoxicity [%]
21 | O=C(O)CNC(=O)c1ccc(CO)o1 | -5.12
22 | O=C1OC(=O)c2cc([N+](=O)[O-])ccc21 | -0.26
23 | CC(C)N=C=NC(C)C | 0.0747
24 | CC(C)(c1cc(Br)c(OCC(Br)CBr)c(Br)c1)c1cc(Br)c(OCC(Br)CBr)c(Br)c1 (stereo not given) | -1.83
25 | Nc1ccc(F)cc1F | -3.83
26 | C=C(C)C(N)=O | -5.59
27 | CN(C)CCCCl | -2.04
28 | Fc1ccccc1 | -2.83
29 | FC(F)(F)c1cccc(Cl)c1 | -6.6
30 | O=C(O)c1cccc([N+](=O)[O-])c1 | -2.15
31 | Cc1cccc([N+](=O)[O-])c1C(=O)O | -4.57
32 | Cc1cc(C)c(N)cc1C | -0.334
33 | CC(C)C=O | -8.12
34 | O=C(O)c1cc(Cl)cc(Cl)c1 | -2.52
35 | CN(C)c1cccc(O)c1 | -8.33
36 | Cc1cccc(C)c1 | -0.663
37 | CC(=O)Nc1ccc(C)cc1 | -2.52
38 | CC(=O)c1nccs1 | 4.53
39 | COC(=O)CS | -4.59
40 | Nc1ccc([N+](=O)[O-])c(N)c1 | 1.88
